Lassa entry inh = qHTS for Inhibitors of binding or entry into cells for Lassa Virus. 300,000 compounds, 1.2% hits. Potency, µM (top dose mostly 37.9 µM), for the others: top-dose activity change, negative = inhibition, actives largely listed as inhibitors. Lassa virus pseudotype entry inhibition, cell reporter; calls by dose curve; tested in HEK293 cells; further: potency means the concentration at half of the fitted maximal effect; nearly all actives have a fitted effect of over 50% in size
HCV inh = qHTS Assay for Inhibitors of Hepatitis C Virus (HCV); Huh7.5.1 HCVcc-Cre infection, luciferase reporter, 44 h; Potency, µM (series often up to 41.8 µM), inactives show top-dose activity change, negative = inhibition, hits mostly inhibitors; 340,000 compounds, 3.4% hits; active means well fitted inhibition curve with a large enough effect; inconclusive means small, poorly fitted or top-dose-only effect, or another doubt; inactive means no such curve, though single readings can be large or run the other way; further: potency means the concentration at half of the fitted maximal effect
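Infectious HCV cell culture screen: compound-treated cells (1,000/well, pre-plated 4 h) are infected with HCVcc-Cre at roughly 0.5 moi and grown 44 h. Infection is quantified by luciferase signal after 15 min substrate incubation at room temperature.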
FMDV antiviral = High Throughput Screening for Foot and Mouth Disease Virus Antivirals | FMDV antiviral cell-based qHTS | Potency, µM (doses to about 57.9 µM), for inactives: at the highest dose activity change, negative = inhibition, most hits filed as inhibitors | 410,000 compounds, 1.2% hits | AID 1159524, 2015; calls by dose curve; tested in HEK293T cells; further: read-out not given here; potency means the concentration at half of the fitted maximal effect; nearly all actives have a fitted effect of over 45% in size
MARV entry inh = qHTS for inhibitors of binding or entry into cells for Marburg Virus. AID 540276, 2011. 300,000 compounds, 1.8% hits. Potency, µM (doses to about 37.8 µM), without a hit: top-dose activity change, negative = inhibition, hits mostly inhibitors. Marburg virus pseudotyped entry inhibition, cell reporter; calls by dose curve; tested in HEK293 cells; further: potency means the concentration at half of the fitted maximal effect
HCMV antiviral = qHTS Assay for inhibitors of the human cytomegalovirus (HCMV). HFF cells, HCMV-luciferase reporter, 72 h; stronger effect = lower value. activity change, negative = inhibition, % at 57.5 µM. 410,000 compounds, 4.5% hits; in the data active means activity change below about -60%; inconclusive means no clear call, values can overlap the other calls; inactive means above about -39%
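Two-dose cell screen: HFF monolayers treated with compounds and infected with luciferase-expressing HCMV at 1 PFU/cell, 72 h at 37C, then lysed for luciferase measurement.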
* = called active by the depositor; ? = inconclusive; . = no result given; [ ] = remark or other dose. In the library only some 7.9% were active in any assay of this set; here they are far more common. On the % scale 0 is the no-effect control and ±100 the full control effect.

SMILES | Lassa entry inh | HCV inh | FMDV antiviral | MARV entry inh | HCMV antiviral
Cc1nn(Cc2ccc(C(=O)NN)cc2)c(C)c1Cl | -14%[46.1 µM] | -12% | 11% | ? | -24
COc1ccc(C(=O)c2ccc(N(C)C)cc2)c(OC)c1 | -28% | ? | 13% | ? | 66
O=C(CCc1ccccc1)Nc1ccnn1C1CCN(C/C=C/c2ccccc2)CC1 | . | -21% | -26% | . | -10
COc1ccc(NC(=S)N(CCN2CCOCC2)C2CCN(C(C)=O)CC2)cc1Cl | 29%[46.1 µM] | 6% | 9% | 1%[46.1 µM] | ?
COc1ccc(CSC2=CS(=O)(=O)c3ccccc3N2)cc1 | -11% | -13% | 4% | ? | -62*
CCN(CC)CCN(C)C(=O)c1[nH]c(C(F)(F)F)nc1-c1ccccc1 | . | . | -16% | . | -99*
O=C(O)CCn1cnc2onc(-c3ccccc3Cl)c2c1=O | 15%[46.1 µM] | . | 30% | -10%[46.1 µM] | 12
COc1ccccc1NC(=O)C(Cc1ccccc1)NS(=O)(=O)c1ccc2c(c1)c(=O)n(C)c(=O)n2C (centres undefined) | ? | . | -9% | -3%[46.1 µM] | -30
C=CCNC(=O)CC(=O)N/N=C/c1ccc(C(=O)OC)cc1 | 7% | 5% | -23% | 0%[46.1 µM] | -67*
COc1cc(C2C(C(=O)Nc3ccccc3C)=C(C)Nc3nc(SCc4cc(C)ccc4C)nn32)ccc1O (centres undefined) | -5%[46.1 µM] | . | -22% | . | -74*
O=C(NC(=S)Nc1cccnc1)c1cccc(Br)c1 | 1%[46.1 µM] | -6% | 0% | ? | -27
Cc1ccc(CN2CCCn3nc(C(=O)NCCc4cccc(C)c4)cc3C2=O)cc1 | -14%[46.1 µM] | . | 1% | . | 1
Cc1cc2c(c(=O)o1)[C@H](CC(C)C)C(C#N)=C(N)O2 | . | . | . | 5% | .
O=C(NCc1cccnc1)c1ccc(Cn2cc(C(F)(F)F)ccc2=O)cc1 | -26%[46.1 µM] | -19% | -22% | -3%[46.1 µM] | -16
COc1ccc(N(C)C(=O)Nc2ccc3nsnc3c2)cc1 | -29%[46.1 µM] | ? | 0% | ? | -32
COc1ccc(CCN2C(=S)NC3CC2(C)Oc2ccc([N+](=O)[O-])cc23)cc1OC (centres undefined) | ? | 4.5µM* | 25µM* | ? | -7
COc1ccccc1/C=C/C1(C(=O)NC2CCCC2)CC(=O)N1c1ccc(F)cc1 (centres undefined) | 15µM* | ? | ? | 5.8µM* | -83*
COC(=O)c1nn(-c2ccc3c(c2)OCO3)cc1O | ? | -8% | 6% | -12% | 62
O=C(NC1CCCCC1)c1n[nH]c2c1CCCCC2 | . | 8% | 14µM* | . | -27
Cc1c(C(=O)Nc2ccc(S(=O)(=O)NCC3CCCO3)cc2)cccc1[N+](=O)[O-] (centres undefined) | -29%[46.1 µM] | ? | 27% | ? | -29
COc1ccc(CCCc2nnc(SCC(=O)Nc3nccs3)n2C)cc1C | 21µM* | -13% | -27% | 4% | 6
COc1ccc(C(=O)CCc2ccccc2)cc1 | . | 11µM* | 52% | . | ?
COc1ccc(CC2(CO)CCN(Cc3cnn(-c4ccc(F)cc4)c3)CC2)cc1 | . | 10µM* | ? | . | -10
Cc1ccc(Cl)cc1N1CCN(C(=O)Cn2ncc3c([nH]c4ccccc43)c2=O)CC1 | 11%[46.1 µM] | . | 2% | . | 7
Cc1cccc(-c2cc3nc(C)cc(NCCCN(C)C)n3n2)c1 | ? | 2.5µM* | 10% | ? | 91
SMILES | Lassa entry inh | HCV inh | FMDV antiviral | MARV entry inh | HCMV antiviral
CCOC(=O)N1CCN(C(=O)c2cc3c(-c4cccc(OC)c4)nn(C)c3s2)CC1 | ? | 8.9µM* | ? | ? | 9
O=C(/C=C/NNC(=O)c1ccccc1)c1ccc([N+](=O)[O-])cc1 | . | 3.5µM* | -10% | ? | -98*
O=C(O)c1ccccc1C(=O)c1ccc(-c2ccccc2)cc1 | . | 16% | 45% | . | 29
Cc1cccc(C)c1NC(=O)Cn1nnc(C(=O)Nc2ccc(F)cc2F)c1N | . | -11% | -9% | . | -65*
CN1CCC(Oc2ccccc2Sc2ccc(C(F)(F)F)cc2)CC1 | 12µM* | 11µM* | -25% | ? | ?
Cc1cc(C)c2nc(C(F)(F)F)nc(N3CCN(C(=O)c4ccco4)CC3)c2c1 | -12% | 13µM* | ? | 0% | ?
CC(C)(C)OC(=O)N(Cc1ccccc1)Cc1cccc(OCc2cccc(NC(=O)c3ccccc3)c2)c1 | . | 7.9µM* | ? | . | -28

Source: PubChem BioAssay (National Center for Advancing Translational Sciences (NCATS))
